Laboratory results taken from PubChem BioAssay (NCATS).
Inconclusive results are not listed. Entries that show only a call come without a potency. The source made the active and inactive calls. Calls come from the whole dose curve; as a rule, active = well fitted curve in the direction sought with a large enough effect; inconclusive = small, poorly fitted or top-dose-only effect, or another doubt; inactive = no such curve, though single readings can be large; an effect the other way counts as inactive or inconclusive.

Assays:
[1] = qHTS of pediatric cancer cell lines to identify multiple opportunities for drug repurposing: Primary screen for Rh18 cells (AID 1347102); note: nearly all actives have a fitted effect of over 65% in size; note: potency is the fitted concentration of half-maximal effect
In short: (§1)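 Cells (500-1,000/well) rested 5 h, then received compounds for 48 h; metabolically active cells were measured by CellTiter-Glo luminescence. Final concentrations spanned up to 46 µM (MIPE, 11-point) or 0.59 nM-46 µM (NPC, 8-point) in primary screens, 11-point in follow-ups.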

[2] = qHTS of pediatric cancer cell lines to identify multiple opportunities for drug repurposing: Primary screen for OHS-50 cells (AID 1347103); note: nearly all actives have a fitted effect of over 40% in size; note: potency is the fitted concentration of half-maximal effect
In short: as §1

[3] = qHTS of pediatric cancer cell lines to identify multiple opportunities for drug repurposing: Primary screen for RD cells (AID 1347104); note: nearly all actives have a fitted effect of over 55% in size; note: potency is the fitted concentration of half-maximal effect
In short: (§2)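 ATP-based luminescence (CellTiter-Glo) quantifies viability after a 48-hour exposure. Compounds are dosed across 8 or 11 final concentrations; DMSO and 2.3 µM bortezomib serve as controls.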

[4] = qHTS of pediatric cancer cell lines to identify multiple opportunities for drug repurposing: Primary screen for MG 63 (6-TG R) cells (AID 1347105); note: nearly all actives have a fitted effect of over 50% in size; note: potency is the fitted concentration of half-maximal effect
In short: as §2

[5] = qHTS of pediatric cancer cell lines to identify multiple opportunities for drug repurposing: Primary screen for control Hh wild type fibroblast cells (AID 1347106);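 note: series mostly up to about 46 µM; a drop in luminescence marks cytotoxicity and a rise apparent proliferation; nearly all actives have a fitted effect of over 55% in size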
In short: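 Viability after 48 h compound treatment at 37C, 500-1,000 cells/well, read as ATP luminescence with CellTiter-Glo. Primary screens used 11-point (MIPE, 0.78 nM-46 µM) or 8-point (NPC, 0.59 nM-46 µM) final concentrations; follow-up screens used 11-point dilutions.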

[6] = qHTS of pediatric cancer cell lines to identify multiple opportunities for drug repurposing: Primary screen for Rh30 cells (AID 1347107); note: nearly all actives have a fitted effect of over 75% in size; note: potency is the fitted concentration of half-maximal effect
In short: as §1

[7] = qHTS of pediatric cancer cell lines to identify multiple opportunities for drug repurposing: Primary screen for Rh41 cells (AID 1347108); note: nearly all actives have a fitted effect of over 70% in size; note: potency is the fitted concentration of half-maximal effect
In short: as §2

[8] = qHTS of pediatric cancer cell lines to identify multiple opportunities for drug repurposing: Confirmatory screen for NB1643 cells (AID 1347109); note: potency is the fitted concentration of half-maximal effect; nearly all actives have a fitted effect of over 45% in size
In short: as §1

[9] = qHTS of pediatric cancer cell lines to identify multiple opportunities for drug repurposing: Confirmatory screen for A673 cells (AID 1347110);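 note: potency is the fitted concentration of half-maximal effect; cells exposed to compound for 48 h before the viability read; nearly all actives have a fitted effect of over 65% in size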
In short: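 Cells plated at 500-1,000/well were treated five hours later with multi-point dilutions up to 46 µM final. After two days, CellTiter-Glo was added and luminescence read.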

[10] = qHTS of pediatric cancer cell lines to identify multiple opportunities for drug repurposing: Confirmatory screen for SK-N-MC cells (AID 1347111);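 note: potency is the fitted concentration of half-maximal effect; cells exposed to compound for 48 h before the readout; nearly all actives have a fitted effect of over 70% in size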
In short: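 Seed 500-1,000 cells/well; rest 5 h at 37 degrees C. Pin-transfer compounds, 11-point titration. Incubate 48 h. Add CellTiter-Glo, 15 min RT, read luminescence.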

SMILES | Potency [1] | Potency [2] | Potency [3] | Potency [4] | Potency [5] | Potency [6] | Potency [7] | Potency [8] | Potency [9] | Potency [10]
Cc1cn([C@H]2C[C@H](F)[C@@H](CO)O2)c(=O)[nH]c1=O | inactive | inactive | inactive | inactive | inactive | inactive | inactive | – | – | –
CC(CNC1CCCCC1)OC(=O)c1ccccc1 (stereo unspecified) | inactive | inactive | inactive | inactive | inactive | inactive | inactive | – | – | –
C/C=C/c1ccc(O)c(OC)c1 | inactive | inactive | inactive | inactive | inactive | inactive | inactive | – | – | –
CCc1ccc(C(=O)C(C)CN2CCCCC2)cc1 (stereo unspecified) | inactive | inactive | inactive | inactive | inactive | inactive | inactive | – | – | –
O=C(O)C1(C(=O)O)CCC1.[NH2-].[NH2-].[Pt+2] | inactive | inactive | inactive | inactive | inactive | inactive | inactive | – | – | –
CCN1/C(=C/C=C/c2sc3ccccc3[n+]2CC)Sc2ccccc21 | 1030 nM (active) | 601 nM (active) | 1160 nM (active) | 1840 nM (active) | – | 3260 nM (active) | 1640 nM (active) | 1310 nM (active) | 456 nM (active) | 827 nM (active)
CC(=O)Nc1ncc([N+](=O)[O-])s1 | inactive | inactive | inactive | inactive | inactive | inactive | inactive | – | – | –
C[C@@]12C(=O)OC(=O)[C@]1(C)C1CCC2O1 | 1880 nM (active) | 1740 nM (active) | 4730 nM (active) | 1680 nM (active) | – | – | 2660 nM (active) | 2930 nM (active) | 7370 nM (active) | 3290 nM (active)
COc1ccc(-c2cc(C(F)F)nn2-c2ccc(S(N)(=O)=O)cc2)cc1F | inactive | inactive | inactive | inactive | inactive | inactive | inactive | – | – | –
N[C@H](C(=O)O)[C@@H](O)c1ccc(O)c(O)c1 | inactive | inactive | inactive | inactive | inactive | inactive | inactive | – | – | –
N#CCC(=O)NN | inactive | inactive | inactive | inactive | inactive | inactive | inactive | – | – | –
CCN(CC)CCOC(=O)C1(c2ccccc2)CCCC1 | inactive | inactive | inactive | inactive | inactive | inactive | inactive | – | – | –
C=C[C@H]1CN2CC[C@H]1C[C@@H]2[C@@H](O)c1ccnc2ccc(OC)cc12 | inactive | inactive | inactive | inactive | inactive | inactive | inactive | – | – | –
Cc1ncc(CO)c(C=O)c1O | inactive | inactive | inactive | – | inactive | inactive | – | – | – | –
CCOCCn1c(N2CCCN(C)CC2)nc2ccccc21 | inactive | inactive | inactive | inactive | inactive | inactive | inactive | – | – | –
Nc1nc(Cl)nc2c1ncn2[C@@H]1O[C@H](CO)[C@@H](O)[C@@H]1F | inactive | 195 nM (active) | inactive | 841 nM (active) | inactive | inactive | inactive | 1470 nM (active) | 1040 nM (active) | 92.8 nM (active)
CC(=O)NC(=O)c1ccccc1O | inactive | inactive | inactive | inactive | inactive | inactive | inactive | – | – | –
NS(=O)(=O)Cc1noc2ccccc12 | inactive | inactive | inactive | – | inactive | inactive | – | – | – | –
CCCCCCCCCCCCCCC[C@H](O)[C@@H](N)CO | inactive | inactive | inactive | – | inactive | inactive | – | – | – | –
Cc1c[nH]c2ccccc12 | inactive | inactive | – | inactive | inactive | inactive | – | – | – | –
COc1cc(C(=O)N2CCCCCCC2)cc(OC)c1OC | inactive | inactive | – | inactive | inactive | inactive | inactive | – | – | –
CC(=O)Nc1ccc(OC(=O)c2ccccc2OC(C)=O)cc1 | inactive | inactive | inactive | – | inactive | inactive | inactive | – | – | –
CC[C@H](c1ccc(O)cc1)[C@@H](CC)c1ccc(O)cc1 | inactive | 27600 nM (active) | – | 13300 nM (active) | inactive | inactive | inactive | – | – | –
CC(=O)O[C@H]1C[C@@H]2CC[C@@H]3[C@H](CC[C@@]4(C)[C@H]3C[C@H]([N+]3(C)CCCCC3)[C@@H]4OC(C)=O)[C@@]2(C)C[C@@H]1N1CCCCC1 | inactive | inactive | – | inactive | inactive | inactive | – | – | – | –
CC(=O)OCC1=C(C(=O)O)N2C(=O)[C@@H](NC(=O)CSc3ccncc3)[C@H]2SC1 | inactive | inactive | inactive | – | inactive | inactive | inactive | – | – | –
NC(=S)N/N=C/c1cccnc1 | inactive | inactive | inactive | – | inactive | inactive | inactive | – | – | –
CCCN(CCC)S(=O)(=O)c1ccc(C(=O)O)cc1 | inactive | inactive | inactive | – | inactive | inactive | – | – | – | –
CN(C)CCC[C@@]1(c2ccc(F)cc2)OCc2cc(C#N)ccc21 | inactive | inactive | – | inactive | inactive | inactive | inactive | – | – | –
CC(=C(CCOC(=O)C(C)C)SSC(CCOC(=O)C(C)C)=C(C)N(C=O)Cc1cnc(C)nc1N)N(C=O)Cc1cnc(C)nc1N | inactive | inactive | inactive | – | inactive | inactive | inactive | – | – | –
COc1ccc(CN(CCN(C)C)c2ncccn2)cc1 | inactive | inactive | – | inactive | inactive | inactive | inactive | – | – | –
